For 40 molecules, % cells with GFP-LC3 spots and toxicity results are on record in PubChem BioAssay AID463193 (University of Pittsburgh Molecular Library Screening Center, 2010).

SMILES strings stand for the structures. Hit rate of the full screen: of about 190,000 compounds, about 1,900 (1%) were called active.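 How the source made its calls: active means percentage of spot-positive cells more than 3 SD above its plate mean, without a fluorescence outlier flag or 80% toxicity; inconclusive means no clear call, values can overlap the other calls; inactive means the rest.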 The entries come from a sample that favours actives as a whole.

This experiment can be described thus: GFP-LC3 puncta formation changes – imaging, high-content, MEF GFP-LC3, primary screen (AID 463193).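 On % cells with GFP-LC3 spots: spot-positive cell cutoff set from DMSO-treated cells.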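 On toxicity: cell loss after 18 h compound exposure.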 The following applies: autophagy, at 10 µM; % cells with GFP-LC3 spots: stronger effect = higher value; toxicity: measured here: cell loss, nuclei count.
Regarding `COc1ccc(C(=O)NC(=S)Nc2ccc(N3CCCC3)cc2)cc1OC`, the % cells with GFP-LC3 spots is 2.21% (inactive) and the toxicity was found to be 8.63%.

For `CCOC(=O)Cc1ncccc1C(=O)Nc1ccc(OC)cc1`, the % cells with GFP-LC3 spots is 2.71% (inactive) and the toxicity worked out at -9.63%.

Turning to `Cc1ccc(NC(=O)c2oc3ccccc3c2C)c([N+](=O)[O-])c1`, the % cells with GFP-LC3 spots is 13.1% (active) and the toxicity was 22.2%.

Consider `COc1ccc(C2c3c(C)nn(-c4ccccc4)c3NC(=O)N2c2ccccc2)cc1` (stereo not given), for which the % cells with GFP-LC3 spots was 11% (inactive) and the toxicity is 17.6%.

With `COc1cccc(NC(=O)C(C)Oc2ccccc2)c1` (stereo not given), the % cells with GFP-LC3 spots is 5.6% (inactive) and the toxicity is 4.79%.

As to `CC1Cc2ccccc2N1C1=CC(=O)CC(C)(C)C1` (stereo not given), the % cells with GFP-LC3 spots was 2.88% (inactive) and the toxicity came out at 3.93%.

For `O=C(O)c1cccc(N=NN2CCCCCC2)c1`, the % cells with GFP-LC3 spots was 6.85% (inactive) and the toxicity is -1.54%.

As for `CNc1nccc(-c2ccc(Cl)cc2)c1C#N`, the % cells with GFP-LC3 spots is 0.668% (inactive) and the toxicity was determined as -6.73%.

Take `COc1ccc(NC(=O)Cn2c(=O)n(Cc3ccco3)c(=O)c3ccccc32)cc1`: the % cells with GFP-LC3 spots was 3.23% (inactive) and the toxicity was -0.177%.

With `Nc1nonc1-c1nc2ccccc2n1CCC(=O)O`, the % cells with GFP-LC3 spots is 6.83% (inactive) and the toxicity is 0.889%.

Take `Cc1nn(CC(=O)Nc2ccc(N(C)C)cc2)c(C)c1[N+](=O)[O-]`: the % cells with GFP-LC3 spots is 8.73% (inactive) and the toxicity was -12.8%.

Consider `COc1ccc(CN2CCCC(C(=O)c3ccc(Cl)cc3)C2)cc1Cn1cncn1` (stereo not given), for which the % cells with GFP-LC3 spots is 0.149% (inactive) and the toxicity is -9.01%.

On to `CCC(CC)NC(=O)CSc1nnc(-c2c[nH]c3ccccc23)o1`, for which the % cells with GFP-LC3 spots is 15.7% (inactive) and the toxicity is 28.2%.

With `Cc1ccccc1CN1C[C@@H]2C[C@@H](c3cn(C)nc3-c3ccccc3)N3CCC[C@@]23C1=O`, the % cells with GFP-LC3 spots was 0.136% (inactive) and the toxicity was found to be -5.59%.

For `CCN(CC)CCCNC(=O)c1ccc2c(=O)n(Cc3ccc4c(c3)OCO4)c(=S)[nH]c2c1`, the % cells with GFP-LC3 spots was 0.744% (inactive) and the toxicity was 5.92%.

Turning to `CCOC(=O)/C(C#N)=C/c1cn(CCC(=O)O)nc1-c1ccc(Br)cc1`, the % cells with GFP-LC3 spots was 0.855% (inactive) and the toxicity is -6.28%.

For the molecule `COCCCNCCOCCOc1ccc(Cl)cc1Br`, the % cells with GFP-LC3 spots is 5.65% (inactive) and the toxicity is 4.08%.

As to `Cc1cccc(C(=O)N2CCc3c([nH]c4ccccc34)C2CC(C)C)n1` (stereo not given), the % cells with GFP-LC3 spots was 11% (inactive) and the toxicity is -2.26%.

With `O=c1[nH]c(=S)[nH]c2[nH]c(=S)[nH]c12`, the % cells with GFP-LC3 spots was 16.3% (inactive) and the toxicity is 14.2%.

Turning to `Cc1cn(C)c(=O)n(C)c1=O`, the % cells with GFP-LC3 spots was 8.58% (inactive) and the toxicity was found to be 10.3%.

For the molecule `CC(=O)c1ccc(N=C2SCCCN2C(=O)C2CCCCC2)cc1`, the % cells with GFP-LC3 spots was 1.47% (inactive) and the toxicity came out at -1.61%.

With `CC1=CC(=C(C#N)c2nc3ccccc3s2)C=C(C)N1c1ccc(F)cc1F`, the % cells with GFP-LC3 spots is 27.8% (active) and the toxicity worked out at 15.8%.

In the case of `CCOCCCNC(=O)C(NC(=O)c1ccc(=O)[nH]c1)c1ccc(Cl)cc1` (stereo not given), the % cells with GFP-LC3 spots was 28% (active) and the toxicity was 44.6%.

On to `CCCCCC1CCC(c2nnc(SCC(C)=O)o2)CC1` (stereo not given), for which the % cells with GFP-LC3 spots was 10.7% (active) and the toxicity is -6.19%.

Take `Cc1ccc(N=Cc2c(O)cc(C)oc2=O)c(C)c1`: the % cells with GFP-LC3 spots is 9.61% (inactive) and the toxicity was 4.32%.

Turning to `CC1CC2=C(CC1/C=N/NC(N)=S)C(C)(C)CCC2` (stereo not given), the % cells with GFP-LC3 spots is 39.4% (active) and the toxicity was 20%.

On to `COc1ccc(CCNC(=O)CCn2c(=O)oc3ccccc32)cc1OC`, for which the % cells with GFP-LC3 spots was 4.11% (inactive) and the toxicity was -1.63%.

For the molecule `Cc1cccc(-n2ncc3c(N4CCc5ccccc54)ncnc32)c1`, the % cells with GFP-LC3 spots was 1.09% (inactive) and the toxicity was -9.01%.

With `CN1CCN(CC(=O)Nc2sc3c(c2C#N)CCC(C(C)(C)C)C3)CC1` (stereo not given), the % cells with GFP-LC3 spots is 41.9% (active) and the toxicity came out at 29.1%.

Turning to `COc1cccc2c(O)cc(=O)n(C)c12`, the % cells with GFP-LC3 spots was 6.52% (inactive) and the toxicity was 15.8%.

For the molecule `Cc1ccc(NC(=O)NC2CCCCC2)cc1S(=O)(=O)N1CCOCC1`, the % cells with GFP-LC3 spots was 9.14% (inactive) and the toxicity was determined as -3.67%.

For `COc1ccc2[nH]c(C)c(CCN(Cc3cccs3)C(=S)Nc3ccccc3OC)c2c1`, the % cells with GFP-LC3 spots was 12.3% (inactive) and the toxicity came to 16.6%.

Take `O=c1c2ccccc2nc(CSc2nnnn2-c2ccccc2)n1-c1ccccc1`: the % cells with GFP-LC3 spots was 39.8% (active) and the toxicity is -13.7%.

Take `Cc1ccc(OCc2n[nH]c(=S)n2-c2ccccc2)cc1`: the % cells with GFP-LC3 spots was 4.42% (inactive) and the toxicity was -18.6%.

As for `Cc1ccc(Nc2ccccc2N)cc1`, the % cells with GFP-LC3 spots was 78% (active) and the toxicity was 27.6%.

In the case of `Cc1ccc(NC(=O)c2oc(=O)c3ccccc3c2-c2ccccc2)c(C)c1`, the % cells with GFP-LC3 spots is 6.34% (inactive) and the toxicity came out at -1.17%.

Turning to `O=C(NC1CCCCC1)C1CCCN(S(=O)(=O)c2ccc(Br)s2)C1` (stereo not given), the % cells with GFP-LC3 spots is 0.705% (inactive) and the toxicity was 2.95%.

Regarding `CCc1nnc(NC(=O)CCCSc2nc3ccccc3[nH]2)s1`, the % cells with GFP-LC3 spots is 1.66% (inactive) and the toxicity was -3.54%.

Consider `O=C(O)CS/C(=C\c1ccc(F)cc1)c1nc2ccccc2s1`, for which the % cells with GFP-LC3 spots was 5.4% (inactive) and the toxicity is -6.27%.

For the molecule `C=CCNC(=O)CC12CC3CC(C1)CC(CC(=O)NCC=C)(C3)C2`, the % cells with GFP-LC3 spots is 23% (inactive) and the toxicity is 16.8%.
